Pf Dd2 growth – qHTS Primary assay for Inhibitors of Plasmodium falciparum Dd2 growth in vitro. AID 1347417, 2020. Potency, µM (highest dose often 28.9 µM), for the others: at the highest dose activity, negative = inhibition, usual class: inhibitors. P. falciparum Dd2 growth, SYBR Green, 72 h. actives 4.3% (n = 120,000); active = well fitted inhibition curve with a large enough effect;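 note: plate controls were DMSO vehicle for no effect and reference drug for full effect; nearly all actives have a fitted effect of over 65% in size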
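Infected erythrocytes (Dd2, 0.3% parasitemia, 2.5% hematocrit final) are added to compound in RPMI-1640/Albumax II medium, grown 72 h at 37C in low oxygen, then lysed with saponin/Triton-X containing SYBR Green and read by fluorescence.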
* marks the source's active call; other numbers are inactive results; i = inactive; [ ] = dose if it differs, or a comment. Shown is part of a subset that was picked to be rich in hits. Potency is the fitted concentration of half-maximal effect.

SMILES	Pf Dd2 growth
CCN(CC)CCNC(=O)C1CCCN(c2ncnc3onc(C)c23)C1 (configuration not stated)	-9%
Cn1ccc2c(NC(=O)C[C@H]3NC(=O)c4ccccc4NC3=O)cccc21	i
Cc1ccc(OCc2nc(C3CCCN3C(=O)c3sc(C)nc3C)no2)cc1 (configuration not stated)	i
COCCN(Cc1cnn(C)c1)C(=O)C1CC2(CCNCC2)CN1 (configuration not stated)	7%
COCc1nc(CCN)no1	-11%
CC1CCCN(Cc2c(O)ccc3c(=O)c(-c4ccccc4Cl)c(C(F)(F)F)oc23)C1 (configuration not stated)	0.89µM*
Cn1cc(C(=O)N2CCN(c3ccccc3)CC2)c(=O)c2cc(S(=O)(=O)N3CCCC3)ccc21	1.6µM*
COc1ccccc1N1CCN(C(=O)c2cnn(C(C)(C)C)c2C2CCN(C(=O)OC(C)(C)C)CC2)CC1	6.3µM*
CC(C)CCN1CCOc2cc(C(=O)Nc3ccccc3)ccc2C1	-14%[44.1 µM]
CCN(CC)C(=O)Cn1c(C)ccc(NS(=O)(=O)c2ccc(C)cc2)c1=O	9%
Cc1ccc(NC(=O)N2CCC3(CC2)CC(Cc2nc(-c4ccccc4)no2)CCO3)cc1C (configuration not stated)	8.9µM*
COC(=O)C1=C(C)N=C2SC=C(CC(=O)NC3CC3)N2C1c1ccc(C)cc1C (configuration not stated)	i
COCCN(C)C[C@H]1C[C@H](CO)CN(C(=O)c2cc(Cl)cc(OC)c2)C1	-28%
CN1CCN(CCCNC(=O)Cn2c(-c3cccs3)cc3cc(Cl)ccc32)CC1	13µM*
Cc1nn(-c2ccc(C(F)(F)F)cc2)c(C)c1[C@@H]1C=C[C@@H](NC(=O)c2cccs2)C1	2.8µM*
COCCn1cnc2ccc(OCC3CC3)nc2c1=O	i
O=C(NC1CCCN(c2cc(-c3ccccc3)[nH]n2)C1)c1c[nH]c2ccccc12 (configuration not stated)	-13%
COc1ccc(-c2cnc(Nc3ccc(CN4CCN(C)CC4)cc3)c3c2CCO3)cn1	6.3µM*
CN(C(=O)COc1ccc(F)cc1)C1CCc2nn(CC3CC3)c(=O)n2CC1 (configuration not stated)	19%
COCc1cn(C[C@H]2C[C@@H](NC(=O)C3CCOCC3)[C@H](O)[C@@H]2O)nn1	25%[44.1 µM]
O=C(C1CCCC1)N1CC2(CCN(C3COC3)C2)OCc2ccccc21 (configuration not stated)	-28%
N#Cc1ccc(S(=O)(=O)N[C@H]2[C@H](O)[C@H](O)C[C@@H]2c2ccc(C(F)(F)F)cc2)cc1	11µM*
CN1CC(c2ccccc2)CC2(CCN(C(=O)c3ccccc3)CC2)C1 (configuration not stated)	i
COc1cccc(NC(=O)c2sc3nc(C)c(C(=O)Nc4ccc(C)cc4C)c(-c4ccc(C)o4)c3c2N)c1	11µM*
Cc1cc(C(=O)N2CCc3nnc([C@@H]4C[C@@H](O)CN4C(C)C)n3CC2)nn1C	11%
SMILES	Pf Dd2 growth
NC(=O)c1ccc(-c2nccc(N3CCC(O)CC3)n2)cc1Cl	-10%
COc1ccccc1Oc1ncccc1CNC(=O)c1cccnc1C	-5%
CCOc1ccccc1CNC(=O)c1cc2cn(C3CCCC3)cc2s1	13µM*
COC(=O)[C@@H]1Cc2c([nH]c3ccccc23)[C@H]2C[C@@H](NCCNC(C)=O)C[C@@H](c3ccccc3)N21	-14%
Cc1cc(=O)n2[nH]c(CC(=O)N3CCn4nc(C(C)O)cc4C3)nc2n1 (configuration not stated)	-4%
O=C(O)C1=NOC2CN(Cc3ccc(F)cc3)CC12 (configuration not stated)	18%[44.1 µM]
CCc1ccc(NC(=O)CC(c2cc(OC)c(OC)c(OC)c2)N2Cc3ccccc3C2=O)cc1 (configuration not stated)	-19%
COc1cc(Cl)ccc1C(=O)NC1CCN(c2cc(-c3ccc(F)cc3)[nH]n2)C1 (configuration not stated)	i
OCC1(CN2CCCC2)CCN(Cc2cnn(-c3ccccc3)c2)CC1	i
CCOC(=O)c1ccc(N2C(=O)c3n[nH]c(C)c3C2c2ccc(C(C)C)cc2)cc1 (configuration not stated)	-19%
Cc1ccc(NC(=O)c2c(C)nc3sc(C(=O)Nc4ccc(F)cc4)c(N)c3c2-c2ccc(C)o2)c(C)c1	3.5µM*
COC1CCN(C(=O)c2ccnc(-c3nnc4ccc(N(C)C)nn34)c2)CC1	-7%[44.1 µM]
Cc1noc(C)c1C1CCCN1C(=O)Cc1nc(-c2cccnc2)n[nH]1 (configuration not stated)	-7%
CCOC(=O)C[C@@H]1C[C@@H](C(C)C)[C@H](CNC(=O)c2ccncc2)C=C1C	i
Cc1ccc(NC(=O)NCC2CCN(Cc3cccc(Cl)c3)CC2)cc1Cl	10µM*
O=C(Nc1ccc2c(N3CCOCC3)ncnc2c1)c1ccccc1C(F)(F)F	i
O=C(NC1CCCCC1)N[C@H]1[C@H](O)[C@@H](N2CCN(c3ccccc3)CC2)[C@@H]2OC[C@H]1O2	-15%[44.1 µM]
COC[C@H]1CCCN1Cc1nc(C2(O)CCN(CC(C)C)CC2)cs1	i
CCCN(CC1CCOC1)C(=O)NCCC(C)C (configuration not stated)	20%[5.79 µM]
COc1ccc(C(CNC(=O)c2oc3cc(C)c(Cl)cc3c2C)N2CCCCC2)cc1 (configuration not stated)	1%
CC(C(=O)NCc1cccnc1N(C)CCc1ccccn1)n1cccc1 (configuration not stated)	6%
COCCN(CCOC)CC[C@@H]1CC[C@H](O)[C@@H](C(=O)NC2CCCCC2)O1	-12%[44.1 µM]
O=C1OCC2=C1C(c1ccc(Cl)cc1)NC(=O)N2CC(=O)N1CCC(Cc2ccccc2)CC1 (configuration not stated)	i
COc1ccc(-c2noc([C@@H]3CCCN3C(=O)COc3ccc(C)cc3)n2)cc1	i
CCc1ccc(C2NC(=O)c3[nH]nc(-c4cccc(OC)c4)c32)cc1 (configuration not stated)	-10%
SMILES	Pf Dd2 growth
COCCN1C(=O)c2ccccc2C(C(=O)NCc2ccc(OC)cc2)C12CCCC2 (configuration not stated)	-13%
Cc1ccc(-c2ncc(C(=O)NCc3ccccc3Cl)c(-c3ccncc3)n2)cc1	-20%
CS(=O)(=O)c1ncc(N(Cc2ccccc2)Cc2ccco2)c(C(=O)Nc2cccc(C(F)(F)F)c2)n1	6.3µM*
O=C(c1ccc(OC(F)F)cc1)N1CCCC(O)(CN2CCCC2)C1 (configuration not stated)	-22%
CCc1ccc(CN2CC(C(=O)NCc3ccncc3)C3(CCOCC3)C2)cc1 (configuration not stated)	-10%
COc1ccc(NC(=O)c2sc3nc4c(cc3c2N)CCCCCC4)c(OC)c1	-13%
CCNC(=O)N1CCOc2ccc(CN3CCc4ccccc4C3)cc2C1	i
Cc1ccc(NC(=O)C2CC(=O)N(c3n[nH]c4cccc(F)c34)C2)cc1 (configuration not stated)	8%
CC(C)N(C)Cc1nnnn1CC(=O)NCc1nc(-c2ccccc2)cs1	i
COCCOCc1nc(C2CCN(C(=O)NCc3ccc(C)cc3)CC2)no1	-25%
Cc1ccc(C2Cn3nnc(C(=O)N4CCN(C(=O)c5ccc(F)cc5)CC4)c3CO2)cc1 (configuration not stated)	0%
